According to the supplement of paper PMC6555819:

Experiments:
Assay in all cases: PBM binding z-score (relative to random genomic background probes); higher = stronger binding; sequences stand for … in GC…GCGATTGACAGCGTAGAATGAAGG
[1] = test system: FXR:RXRa (NR concentration 270 nM, RXRa partner concentration 90 nM)
Procedure, shortened: (§1)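 Ligand-free nuclear receptor dimers were bound for 1 h to custom Agilent 4×180K protein-binding microarrays. Detection used antibodies against each partner (one per run). Binding z-scores rest on regression-normalized fluorescence, with random background probes as the reference.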

[2] = test system: LXRa:RXRa (NR concentration 270 nM, RXRa partner concentration 90 nM)
Procedure, shortened: as §1

[3] = test system: LXRa homodimer (NR concentration 270 nM)
Procedure, shortened: as §1

[4] = test system: LXRb:RXRa (NR concentration 270 nM, RXRa partner concentration 90 nM)
Procedure, shortened: as §1

[5] = test system: LXRb homodimer (NR concentration 270 nM)
Procedure, shortened: as §1

[6] = test system: PPARa:RXRa (NR concentration 270 nM, RXRa partner concentration 90 nM)
Procedure, shortened: as §1

[7] = test system: PPARg:RXRa (NR concentration 180 nM, RXRa partner concentration 90 nM)
Procedure, shortened: as §1

[8] = test system: PPARg:RXRa 270nM:90nM, anti-RXR (NR concentration 270 nM, RXRa partner concentration 90 nM)
Procedure, shortened: as §1

[9] = test system: PPARg:RXRa 30nM:10nM, anti-RXR (NR concentration 30 nM, RXRa partner concentration 10 nM)
Procedure, shortened: as §1

[10] = test system: PPARg:RXRa 90nM:30nM, anti-RXR (NR concentration 90 nM, RXRa partner concentration 30 nM)
Procedure, shortened: as §1

[11] = test system: PPARg:RXRa DBDmut IVT, anti-RXR (DBD mutation: RXRa K156A/R161A, NR concentration 270 nM, RXRa partner concentration 90 nM)
Procedure, shortened: as §1

[12] = test system: PPARg:RXRa IVT, anti-PPARg (NR concentration 270 nM, RXRa partner concentration 90 nM)
Procedure, shortened: as §1

[13] = test system: PPARg DBDmut:RXRa IVT, anti-PPARg (DBD mutation: PPARg1 K132A/R137A, NR concentration 270 nM, RXRa partner concentration 90 nM)
Procedure, shortened: as §1

[14] = test system: PPARg DBDmut IVT, anti-PPARg (DBD mutation: PPARg1 K132A/R137A, NR concentration 270 nM)
Procedure, shortened: as §1

[15] = test system: PPARg homodimer (NR concentration 180 nM)
Procedure, shortened: as §1

[16] = test system: PXR:RXRa (NR concentration 270 nM, RXRa partner concentration 90 nM)
Procedure, shortened: as §1

[17] = test system: PXR homodimer (NR concentration 270 nM)
Procedure, shortened: as §1

[18] = test system: RARa:RXR (NR concentration 270 nM, RXRa partner concentration 90 nM)
Procedure, shortened: as §1

[19] = test system: RARa homodimer (NR concentration 270 nM)
Procedure, shortened: as §1

[20] = test system: RARb:RXRa (NR concentration 270 nM, RXRa partner concentration 90 nM)
Procedure, shortened: as §1

Sequence	PBM binding z-score [1]	PBM binding z-score [2]	PBM binding z-score [3]	PBM binding z-score [4]	PBM binding z-score [5]	PBM binding z-score [6]	PBM binding z-score [7]	PBM binding z-score [8]	PBM binding z-score [9]	PBM binding z-score [10]	PBM binding z-score [11]	PBM binding z-score [12]	PBM binding z-score [13]	PBM binding z-score [14]	PBM binding z-score [15]	PBM binding z-score [16]	PBM binding z-score [17]	PBM binding z-score [18]	PBM binding z-score [19]	PBM binding z-score [20]
ACTAGCACGCCAAGGGTCACTCAAGATTAGTCCG	2.79	3.15	0.382	3.1	-0.324	3.64	2.48	3.7	1.47	3.3	0.189	1.26	-0.247	-0.0799	2.55	3.56	0.0958	4.5	1.53	3.58
TGAATGAGGTTAAAGATCAGGCAACGTGGCGTCG	2.94	2.82	-0.471	1.4	0.134	4.85	5.51	6.49	5.01	6.3	2.24	3.79	0.599	0.0672	0.811	1.83	0.118	2.92	-0.39	2.02
ATCTCTAGGTAAAGTTCTGTGAAAGATCGATAGA	0.326	0.57	0.294	0.0682	0.741	0.12	0.24	0.886	0.571	0.677	2.44	1.61	1.11	1.68	1.26	0.0126	0.619	0.484	0.939	0.419
CGAACTAGGTCATTGACATGACAGTGAATAGTAA	5.2	3.24	0.582	2.31	-0.197	4.88	7.61	6.52	3.97	6.29	8.34	8.44	3.7	2.52	1.93	1.45	-0.208	2.28	0.896	3.62
CCAGACAGGTGAGAAGGTAACTCGGCCTCGATTA	-0.0113	0.14	-0.0117	-0.138	-0.518	0.585	0.364	0.533	-0.307	0.171	1.02	0.832	-0.526	-1.05	0.472	-0.382	-0.139	-0.0873	0.15	0.513
ATCTCTAGGTAAAGATAGCTCAGTGAATGCAAAT	-0.126	-0.286	-0.237	-0.258	0.316	-0.203	0.422	0.32	0.153	0.317	1.84	1.53	1.58	0.349	0.00125	-0.537	-0.0577	-0.292	0.787	-0.195
TCAGACAGGTGAAGGTAATTCAGGTACGCAGTCG	1.15	1.22	-0.0461	1.11	0.0602	1.41	0.743	2.25	3.9	3.02	2.77	1.13	0.166	0.166	1.05	0.684	0.0937	1.21	0.385	1.08
CCTGCTAGGTCAATGCTCAGCTAAAGCAGCTCGC	2.82	1.9	-0.307	1.16	-0.142	2.54	1.2	1.88	-0.451	0.833	4.63	3.35	0.0583	-0.86	0.329	0.498	-0.943	1.19	-0.48	3.61
CAAACTAGGTCACCGGAAGGTCTAAGTCCGCATG	3.99	3.38	0.494	2.73	0.609	5.3	8.5	7.22	4.98	6.82	8.57	9.1	1.59	1.51	2.47	2.44	0.0604	3.02	0.862	4.37
CCTTACGGGTCACTCCAGGTTATTGCATCGGAGT	5	7.62	2.75	5.48	0.61	4.32	3.25	3.54	1.08	2.44	2.64	3.54	0.677	1.01	2.9	5.46	0.3	4.02	1.23	3.56
TCTTGTAGATCAAAGGTTAAGCAAGCCGAAGCCT	1.32	2.21	0.224	2.12	-0.28	5.08	8.51	8.42	9.42	9.87	2.3	4.26	1.03	0.316	0.998	2.14	-0.0892	3.34	-0.483	2.11
CATACAGGGTCAGCTAGGCCAGAGTAGGGACGGC	4.68	2.84	-0.378	2.27	0.142	4.64	3.58	3.06	0.957	2.2	1.4	2.5	0.615	1.03	1.25	1.89	-0.17	2.74	0.0717	4.31
TCTCGGAGGACACGCAGGTCAGAGCTTTCCAGAG	0.587	0.453	-0.198	0.321	-1.1	1.22	-0.00527	0.98	1.99	1.12	1	0.776	-0.915	-1.54	0.365	1.1	0.213	1.15	-0.493	2.67
TCTAGTTGGTCTCGGAGGTCACACACGACGGGTA	2.68	3	2.28	3.18	0.844	3.52	1.68	3.05	3.33	3.13	1.7	2.32	1.38	1.29	2.19	4.11	0.901	4.22	0.998	3.35
CGAACTAGGCCATCCAGGACAGTGAATACATTGA	-0.177	-0.379	-0.0398	-0.306	-0.512	1.64	2.39	1.71	0.404	1.19	6	5.51	0.953	0.808	0.048	-0.289	-0.148	0.254	0.507	0.809
